We go through 33 compounds from ChEMBL document CHEMBL4513141, “CO-ADD screening of NIH (USA) - Clinical Collection” (2021).

Measured potencies and affinities stand elsewhere.

In one assay the test system is Staphylococcus aureus. Conditions: Concentration 20 uM; ASSAY_TEST Inhibition of Bacterial Growth; detection method Absorption (OD600); MEDIA CAMHB; plate type 384well; NBS; CORNING #3640; time 18 hr.
For another assay, the system named is Escherichia coli. Conditions: Concentration 20 uM; ASSAY_TEST Inhibition of Bacterial Growth; detection method Absorption (OD600); MEDIA CAMHB; plate type 384well; NBS; CORNING #3640; time 18 hr.

Regarding `O=c1c(O[C@@H]2O[C@H](CO)[C@@H](O)[C@H](O)[C@H]2O)c(-c2ccc(O)c(O)c2)oc2cc(O)cc(O)c12` [ISOQUERCETIN], the Inhibition (usually the relative decrease from the control value, in per cent) in the assay with Staphylococcus aureus is on record as 18.79%; in the assay on Escherichia coli, -1.78%.
For `CN(Cc1cnc2nc(N)nc(N)c2n1)c1ccc(C(=O)N[C@@H](CCC(=O)O)C(=O)O)cc1.O`, in the assay with Staphylococcus aureus, the Inhibition was found to be 8.23%.
Consider `Cl.O.O=C1N(c2ccccc2)c2ccccc2C1(Cc1ccncc1)Cc1ccncc1`, for which the Inhibition worked out at 4.07% in the assay with Staphylococcus aureus and 3.98% in the assay on Escherichia coli.
The corresponding values for `CC(N/C(=N\C#N)Nc1ccncc1)C(C)(C)C.O` (configuration not stated) are -1.94% and -6.33%.
Turning to `O=[N+]([O-])c1cccc2cn[nH]c12` [7-NITROINDAZOLE], the Inhibition in the assay with Staphylococcus aureus came to 16.98%; with Escherichia coli it was 6.38%.
With `Cc1cnc(C(=O)NCCc2ccc(S(=O)(=O)NC(=O)NC3CCCCC3)cc2)cn1` [GLIPIZIDE], the Inhibition with Staphylococcus aureus was 13.08%.
On to `COc1ccccc1N1CCN(CCCNc2cc(=O)n(C)c(=O)n2C)CC1.Cl` [URAPIDIL HYDROCHLORIDE], for which the Inhibition is 12.2% in the assay with Staphylococcus aureus and 0.81% with Escherichia coli.
The corresponding values for `NC(CO)(CO)CO.O=C(c1ccccc1)c1ccc2n1CCC2C(=O)O` (configuration not stated) [KETOROLAC TROMETHAMINE] are 4.45% and -3.99%.
For `CCS(=O)(=O)CCn1c([N+](=O)[O-])cnc1C` [TINIDAZOLE], the Inhibition in the assay with Staphylococcus aureus was 16.09%; with Escherichia coli, -5.72%.
For the compound `CC(C)(C(=O)O)c1ccc(C(O)CCCN2CCC(C(O)(c3ccccc3)c3ccccc3)CC2)cc1.Cl` (configuration not stated) [FEXOFENADINE HYDROCHLORIDE], the Inhibition in the assay with Staphylococcus aureus is listed as 11.48%.
Regarding `CC(C)(C)C(O)/C=C/c1ccc2c(c1)OCO2` (configuration not stated) [STIRIPENTOL], the Inhibition is given as 0.92% with Staphylococcus aureus and 6.07% in the assay with Escherichia coli.
For `O=C1c2c(O)cc(O)cc2O[C@H](c2ccc(O)c(O)c2)[C@@H]1O` the same measures were 15.43% and -4.02%.
For `CCCc1nc(C(C)(C)O)c(C(=O)OCc2oc(=O)oc2C)n1Cc1ccc(-c2ccccc2-c2nnn[nH]2)cc1` [OLMESARTAN MEDOXOMIL], the Inhibition in the assay with Staphylococcus aureus is listed as 10.76%; with Escherichia coli, -6.4%.
With `CC1=C(C(=O)O)N2C(=O)[C@@H](NC(=O)[C@H](N)c3ccccc3)[C@H]2SC1.O` [CEPHALEXIN], in the assay with Staphylococcus aureus, the Inhibition was -0.36%.
Same read-out and setting: the value for `COc1ccc2cc([C@H](C)C(=O)[O-])ccc2c1.[Na+]` [NAPROXEN SODIUM] was 6.58%.
As for `CCN(CC)CCOC(=O)c1ccc(N)cc1.Cl` [PROCAINE HYDROCHLORIDE], the Inhibition in the assay on Staphylococcus aureus is listed as 7.14%; with Escherichia coli, 4.36%.
For `Cl.O.OC[C@H]1O[C@@H](n2cnc3c(N[C@H]4CCC[C@@H]4O)ncnc32)[C@@H](O)C1O` (some centres not stated) the same measures were 7.67% and 1.98%.
For `CN(C)CCC[C@@]1(c2ccc(F)cc2)OCc2cc(C#N)ccc21.O=C(O)C(=O)O` [ESCITALOPRAM OXALATE] the same measures were 8.47% and 3.57%.
The corresponding values for `CC1CCN(CCCC(=O)c2ccc(F)cc2)CC1.Cl` are 4.4% and 6.76%.
For the compound `CC(C)[N+]1(C)C2CCC1CC(OC(=O)C(CO)c1ccccc1)C2.[Br-]` (configuration not stated), the Inhibition in the assay on Staphylococcus aureus is given as 9.02%.
For the compound `CCOC(=O)N1CCC(=C2c3ccc(Cl)cc3CCc3cccnc32)CC1` [LORATADINE], the Inhibition in the assay with Staphylococcus aureus is 11.88%.
With `CCC(=O)[N-]S(=O)(=O)c1ccc(-c2c(-c3ccccc3)noc2C)cc1.[Na+]` [PARECOXIB SODIUM], the Inhibition in the assay with Staphylococcus aureus is 0.13%; in the assay on Escherichia coli, 6.4%.
As to `C[C@]12CCC(=O)C=C1CC[C@@H]1[C@@H]2[C@@H](O)C[C@@]2(C)[C@H]1CC[C@]2(O)C(=O)CO` [HYDROCORTISONE], the Inhibition in the assay with Staphylococcus aureus turned out to be 7.72%.
Turning to `CC(=O)OCC(=O)[C@@]1(O)CC[C@H]2[C@@H]3CCC4=CC(=O)CC[C@]4(C)[C@H]3C(=O)C[C@@]21C` [CORTISONE ACETATE], the Inhibition with Staphylococcus aureus is recorded as 12.24%; with Escherichia coli, 5.41%.
With `Cl.O=C1CN2Cc3c(ccc(Cl)c3Cl)N=C2N1` [ANAGRELIDE HYDROCHLORIDE], the Inhibition in the assay on Staphylococcus aureus was found to be 11.06%; with Escherichia coli it was 7.21%.
With `CCc1cccc2c3c([nH]c12)C(CC)(CC(=O)O)OCC3` (configuration not stated) [ETODOLAC], the Inhibition is listed as 5.09% in the assay on Staphylococcus aureus and -6.35% in the assay on Escherichia coli.
For `O=C(O)CCc1nc(-c2ccccc2)c(-c2ccccc2)o1` [OXAPROZIN] the same measures were 10.43% and 2.77%.
As for `CN(C)CCOC(c1ccccc1)c1ccccc1.Cl` [DIPHENHYDRAMINE HYDROCHLORIDE], the Inhibition with Staphylococcus aureus is reported as -13.43%.
`CC[C@@]1(O)C(=O)OCc2c1cc1n(c2=O)Cc2cc3c(CN(C)C)c(O)ccc3nc2-1.Cl` [TOPOTECAN HYDROCHLORIDE]: the Inhibition stood at 12.09% with Staphylococcus aureus and 3.87% with Escherichia coli.
The corresponding values for `Cl.O=c1n(CCCN2CCN(c3cccc(Cl)c3)CC2)nc2ccccn12` [TRAZODONE HYDROCHLORIDE] are 11.44% and 0.18%.
For `Nc1nc(=O)c2nc(CNc3ccc(C(=O)N[C@@H](CCC(=O)O)C(=O)O)cc3)cnc2[nH]1` [FOLIC ACID] the same measures were 10.57% and -0.13%.
The corresponding values for `CCN1CC(CCN2CCOCC2)C(c2ccccc2)(c2ccccc2)C1=O.Cl` (configuration not stated) are -18.77% and 2.66%.
In the case of `COc1cc(C)nc(-n2nc(C)cc2OC)n1` [EPIRIZOLE], the Inhibition in the assay on Staphylococcus aureus is on record as 7.75%; with Escherichia coli, -0.13%.
